Counter-ions that a name gives are not always drawn. Unmarked numbers belong to inactive results.
test system: HeLa; assay: MALAT1 nuclear FISH intensity, robust Z-score vs DMSO; higher = more nuclear MALAT1 lncRNA, active = -3 or less; conditions: 10 µM; 6 h
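Note: High-content confocal imaging of branched-DNA amplified FISH in 384-well plates, Hoechst-defined nuclei, score is well value minus plate DMSO median over DMSO robust SD, four wells per compound.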

Row | SMILES | MALAT1 nuclear FISH intensity
1 | O=C(O)c1cn(C2CC2)c2cc(N3CCNCC3)c(F)cc2c1=O [Ciprofloxacin] | 0.579
2 | CCCCS(=O)(=O)N[C@@H](Cc1ccc(OCCCCC2CCNCC2)cc1)C(=O)O | 0.916
3 | CC(=O)N[C@@H](CC(C)C)C(=O)N[C@@H](CC(C)C)C(=O)N[C@H](C=O)CCCNC(=N)N [Leupeptin hemisulfate salt] | -0.161
4 | CC1=C(/C=C/C(C)=C/C=C/C(C)=C\C(=O)O)C(C)(C)CCC1 [Isotretinoin] | -1.79
5 | O=C(c1ccc(OCCN2CCCCC2)cc1)c1c(-c2ccc(O)cc2)sc2cc(O)ccc12 [Raloxifene hydrochloride] | -0.738
6 | c1ccc2[nH]cnc2c1 [DRB (Benzimidazole)] | -2.06
7 | COc1ccc([C@@H]2Sc3ccccc3N(CCN(C)C)C(=O)[C@@H]2OC(C)=O)cc1 | -0.0376
8 | C[C@@H]1C[C@H]2[C@@H]3CCC4=CC(=O)C=C[C@]4(C)[C@@]3(F)[C@@H](O)C[C@]2(C)[C@@]1(O)C(=O)CO [Dexamethasone] | 0.0684
9 | CNC(=O)[C@H]1O[C@@H](n2cnc3c(NCc4cccc(I)c4)ncnc32)[C@H](O)[C@@H]1O | 2.19
10 | O=C(O)COCCN1CCN([C@H](c2ccccc2)c2ccc(Cl)cc2)CC1 [Levocetirizine Dihydrochloride] | -0.0578
11 | C[C@H]1[C@H](NC(=O)/C(=N\OC(C)(C)C(=O)O)c2csc(N)n2)C(=O)N1S(=O)(=O)O [Aztreonam] | 0.0374
12 | CCCCC/C=C\C/C=C\C/C=C\C/C=C\CCCC(=O)O[C@@H](CO)COCCCCCCCCCCCCCCCC [1-Hexadecyl-2-arachidonoyl-glycerol] | -0.812
13 | CCCCc1ncc(/C=C(\Cc2cccs2)C(=O)O)n1Cc1ccc(C(=O)O)cc1 [Eprosartan Mesylate] | 0.454
14 | COc1cc(C=C(C#N)C(N)=O)cc(CSc2nc3ccccc3s2)c1O [Tyrphostin AG-825] | -0.244
15 | c1ccc2[nH]c(-c3cscn3)nc2c1 [Thiabendazole] | -0.594
16 | C=C1O[C@@](CO)(n2cnc3c(N)ncnc32)[C@H](O)[C@@H]1O [Decoyinine] | 0.453
17 | CC(=O)OCC(=O)[C@@]1(O)CC[C@H]2[C@@H]3CCC4=CC(=O)CC[C@]4(C)[C@H]3C(=O)C[C@@]21C [Cortisone Acetate] | 0.39

Row | SMILES | MALAT1 nuclear FISH intensity
18 | Cc1nc(Nc2ncc(C(=O)Nc3c(C)cccc3Cl)s2)cc(N2CCN(CCO)CC2)n1 [Dasatinib] | -3.35 (active)
19 | C=CC(C)(C)c1cc(/C=C/C(=O)c2ccc(O)cc2)c(OC)cc1O [Licochalcone A] | 0.043
20 | O=C(O)C1(C(=O)O)CCC1.[NH2-].[NH2-].[Pt+2] [Carboplatin] | 0.499
21 | CNCCC(Oc1ccc(C(F)(F)F)cc1)c1ccccc1 (centres undefined) | 0.711
22 | CCOC(=O)C1=C(COCCN)NC(C)=C(C(=O)OC)C1c1ccccc1Cl (centres undefined) [Amlodipine] | 0.523
23 | NC[C@H]1O[C@H](O[C@H]2[C@H](O)[C@@H](O[C@H]3O[C@H](CO)[C@@H](O)[C@H](N)[C@H]3O)[C@H](N)C[C@@H]2N)[C@H](O)[C@@H](O)[C@@H]1O [Kanamycin Sulfate] | -0.497
24 | CCCCCCCCCCCCCCCCOCC(CO)OC(C)=O (centres undefined) [1-Hexadecyl-2-O-acetyl-glycerol] | 0.86
25 | CCCC(=O)O[C@]1(C(=O)COC(C)=O)CC[C@H]2[C@@H]3C[C@H](F)C4=CC(=O)C=C[C@]4(C)[C@@]3(F)[C@@H](O)C[C@@]21C [Difluprednate] | -0.0991
26 | Nc1ccn([C@H]2CC[C@@H](CO)O2)c(=O)n1 [Zalcitabine] | 0.00319
27 | Brc1c(NC2=NCCN2)ccc2nccnc12 [Brimonidine] | -1.1
28 | C[N+](C)(C)CC(=O)O [Betaine] | 0.765
29 | NCCC(O)(P(=O)(O)O)P(=O)(O)O [Pamidronate Disodium  Pentahydrate (Pamidronic Acid)] | -0.734
30 | CCN(CC)CCNC(=O)c1cc(Cl)c(N)cc1OC | 0.662
31 | CC(C)=C1CCC(C)CC1=O (single isomer, unassigned; (+)) [(+)-Pulegone] | -1.33
32 | c1ccc2c(CC3=NCCN3)cccc2c1 | 0.288
33 | NCC[C@H](O)C(=O)N[C@@H]1C[C@H](N)[C@@H](O[C@H]2O[C@H](CN)[C@@H](O)[C@H](O)[C@H]2O)[C@H](O)[C@H]1O[C@H]1O[C@H](CO)[C@@H](O)[C@H](N)[C@H]1O [Amikacin Disulfate] | -0.653
34 | Cc1cccc(Nc2nc(-c3ccncc3)cs2)c1 | -0.461

From the supplement of paper PMC9844399
